# Measured values: PMC7862700, “An all-to-all approach to the identification of sequence-specific readers for epigenetic DNA modifications on cytosine”
# Legend:
# Assay in all cases: DAPPL (digital affinity profiling via proximity ligation, sequencing); 10 mM Tris-HCl pH 7.5, 50 mM NaCl, 1 mM DTT, 4% glycerol, room temperature, 30 min; GST-TFs on glutathione beads, 16-mer random dsDNA library, 0.1% formaldehyde crosslink after washing; high values mean tight binding
# [1] = target: T1, FLI1 (Homo sapiens, UniProt Q01543 1-452); conditions: protein: recombinant; tags: N-terminal GST; dsDNA, one strand shown
# T1 sequence: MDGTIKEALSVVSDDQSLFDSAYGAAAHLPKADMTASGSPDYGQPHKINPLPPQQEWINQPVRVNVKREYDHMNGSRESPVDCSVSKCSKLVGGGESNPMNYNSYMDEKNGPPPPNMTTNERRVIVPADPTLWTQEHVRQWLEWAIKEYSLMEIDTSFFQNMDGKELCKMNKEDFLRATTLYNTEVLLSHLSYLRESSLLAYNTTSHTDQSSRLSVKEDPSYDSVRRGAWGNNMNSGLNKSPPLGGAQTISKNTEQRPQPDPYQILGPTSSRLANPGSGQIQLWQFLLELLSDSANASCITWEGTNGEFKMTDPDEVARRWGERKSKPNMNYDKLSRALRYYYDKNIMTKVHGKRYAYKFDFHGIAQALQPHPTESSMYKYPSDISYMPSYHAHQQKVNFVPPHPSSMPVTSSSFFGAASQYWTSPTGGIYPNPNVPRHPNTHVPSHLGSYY
# Method in brief: (§1)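 Binding signal is given per hexamer as its read frequency for a factor divided by its frequency in the tag-only sample. GST-fused human transcription factors were expressed in yeast, captured on glutathione beads, barcoded with DNA and pooled with that sample, then incubated with 200 nmole of a 16-mer random double-stranded DNA library in Tris/NaCl/DTT/glycerol buffer for 30 min at room temperature. The pools were then washed, crosslinked, proximity-ligated, amplified by PCR and sequenced on an Illumina NextSeq500.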
# [2] = target: T2, ELK1 (Homo sapiens, UniProt P19419 1-428); conditions: protein: recombinant; tags: N-terminal GST; dsDNA, one strand shown
# T2 sequence: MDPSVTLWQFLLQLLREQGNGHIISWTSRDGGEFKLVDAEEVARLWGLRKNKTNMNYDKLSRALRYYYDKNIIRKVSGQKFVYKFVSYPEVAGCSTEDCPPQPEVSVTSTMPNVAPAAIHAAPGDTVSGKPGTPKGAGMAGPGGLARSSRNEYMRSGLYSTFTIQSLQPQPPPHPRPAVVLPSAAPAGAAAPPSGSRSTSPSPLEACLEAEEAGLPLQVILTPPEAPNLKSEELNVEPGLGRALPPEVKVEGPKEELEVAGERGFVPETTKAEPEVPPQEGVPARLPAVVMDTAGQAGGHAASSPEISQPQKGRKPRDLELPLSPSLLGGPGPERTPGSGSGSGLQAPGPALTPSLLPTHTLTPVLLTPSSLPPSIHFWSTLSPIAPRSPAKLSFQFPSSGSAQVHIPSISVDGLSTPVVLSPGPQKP
# Method in brief: as §1
# [3] = target: T3, GABPA (Homo sapiens, UniProt Q06546 1-454); conditions: protein: recombinant; tags: N-terminal GST; dsDNA, one strand shown
# T3 sequence: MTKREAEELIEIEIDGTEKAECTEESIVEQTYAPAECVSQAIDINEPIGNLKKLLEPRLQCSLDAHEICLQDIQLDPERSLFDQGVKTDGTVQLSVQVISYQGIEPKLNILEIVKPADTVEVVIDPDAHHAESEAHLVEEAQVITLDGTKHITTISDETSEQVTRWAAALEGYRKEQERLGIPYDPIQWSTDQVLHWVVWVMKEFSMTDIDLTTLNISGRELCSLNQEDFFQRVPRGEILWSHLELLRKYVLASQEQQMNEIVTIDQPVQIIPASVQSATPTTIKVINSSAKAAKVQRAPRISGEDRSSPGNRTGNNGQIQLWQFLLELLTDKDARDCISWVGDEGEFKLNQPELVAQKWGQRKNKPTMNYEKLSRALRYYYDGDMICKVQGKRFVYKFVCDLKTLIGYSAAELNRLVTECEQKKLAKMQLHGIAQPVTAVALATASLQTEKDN
# Method in brief: as §1
# [4] = target: T4, ERG (Homo sapiens, UniProt P11308 1-479); conditions: protein: recombinant; tags: N-terminal GST; dsDNA, one strand shown
# T4 sequence: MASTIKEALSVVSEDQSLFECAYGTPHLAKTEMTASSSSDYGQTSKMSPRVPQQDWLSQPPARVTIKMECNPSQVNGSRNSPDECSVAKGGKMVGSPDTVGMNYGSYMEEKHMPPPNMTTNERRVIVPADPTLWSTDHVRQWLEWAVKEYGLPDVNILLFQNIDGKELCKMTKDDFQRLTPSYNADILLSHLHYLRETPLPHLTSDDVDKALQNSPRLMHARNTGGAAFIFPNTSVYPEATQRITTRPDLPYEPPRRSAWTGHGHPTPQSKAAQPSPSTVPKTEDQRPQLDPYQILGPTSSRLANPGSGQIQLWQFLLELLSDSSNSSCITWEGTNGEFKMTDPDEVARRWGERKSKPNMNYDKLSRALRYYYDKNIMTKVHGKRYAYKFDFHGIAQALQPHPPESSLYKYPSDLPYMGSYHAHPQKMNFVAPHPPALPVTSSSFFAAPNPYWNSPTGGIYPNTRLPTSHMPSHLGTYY
# Method in brief: as §1
# [5] = target: ELF1 (Homo sapiens, UniProt P32519 1-619); conditions: protein: recombinant; tags: N-terminal GST; dsDNA, one strand shown
# Method in brief: as §1
# [6] = target: T5, EHF (Homo sapiens, UniProt Q9NZC4 1-300); conditions: protein: recombinant; tags: N-terminal GST; dsDNA, one strand shown
# T5 sequence: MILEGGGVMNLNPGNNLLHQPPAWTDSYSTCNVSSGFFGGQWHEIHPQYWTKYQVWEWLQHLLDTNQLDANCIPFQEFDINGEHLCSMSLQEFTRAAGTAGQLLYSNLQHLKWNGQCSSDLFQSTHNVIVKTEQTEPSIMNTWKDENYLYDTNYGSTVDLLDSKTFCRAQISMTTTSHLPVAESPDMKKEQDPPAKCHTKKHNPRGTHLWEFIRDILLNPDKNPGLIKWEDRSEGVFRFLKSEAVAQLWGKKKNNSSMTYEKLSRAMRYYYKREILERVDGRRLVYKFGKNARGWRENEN
# Method in brief: as §1
# [7] = target: SPI1 (Homo sapiens, UniProt P17947 1-270); conditions: protein: recombinant; tags: N-terminal GST; dsDNA, one strand shown
# Method in brief: as §1
# [8] = target: SPIB (Homo sapiens, UniProt Q01892 1-262); conditions: protein: recombinant; tags: N-terminal GST; dsDNA, one strand shown
# Method in brief: as §1
# [9] = target: T6, ELK3 (Homo sapiens, UniProt P41970 1-407); conditions: protein: recombinant; tags: N-terminal GST; dsDNA, one strand shown
# T6 sequence: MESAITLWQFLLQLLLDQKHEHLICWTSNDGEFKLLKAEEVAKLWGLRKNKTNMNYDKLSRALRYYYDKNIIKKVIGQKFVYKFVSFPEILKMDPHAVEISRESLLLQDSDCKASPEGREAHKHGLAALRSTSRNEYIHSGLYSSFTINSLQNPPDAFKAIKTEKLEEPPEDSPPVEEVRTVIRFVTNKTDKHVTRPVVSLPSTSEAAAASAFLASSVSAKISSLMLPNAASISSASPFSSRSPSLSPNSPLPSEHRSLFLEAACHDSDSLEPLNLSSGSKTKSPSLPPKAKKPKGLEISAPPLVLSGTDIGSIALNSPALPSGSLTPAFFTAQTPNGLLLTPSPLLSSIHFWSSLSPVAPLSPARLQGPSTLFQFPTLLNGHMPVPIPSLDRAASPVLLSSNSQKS
# Method in brief: as §1
# [10] = target: T7, FEV (Homo sapiens, UniProt Q99581 1-238); conditions: protein: recombinant; tags: N-terminal GST; dsDNA, one strand shown
# T7 sequence: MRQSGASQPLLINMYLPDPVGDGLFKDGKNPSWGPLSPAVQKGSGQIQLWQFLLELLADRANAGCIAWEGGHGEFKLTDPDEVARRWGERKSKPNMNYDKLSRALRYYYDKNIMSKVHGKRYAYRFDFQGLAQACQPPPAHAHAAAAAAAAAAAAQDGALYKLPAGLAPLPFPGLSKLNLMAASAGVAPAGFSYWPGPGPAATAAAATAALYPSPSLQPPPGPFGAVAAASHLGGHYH
# Method in brief: as §1
# [11] = target: ETV5 (Homo sapiens, UniProt P41161 1-510); conditions: protein: recombinant; tags: N-terminal GST; dsDNA, one strand shown
# Method in brief: as §1
# [12] = target: HSF1 (Homo sapiens, UniProt Q00613 1-529); conditions: protein: recombinant; tags: N-terminal GST; chain copies: 3; dsDNA, one strand shown
# Method in brief: as §1
# [13] = target: T8, SPIC (Homo sapiens, UniProt Q8N5J4 1-248); conditions: protein: recombinant; tags: N-terminal GST; dsDNA, one strand shown
# T8 sequence: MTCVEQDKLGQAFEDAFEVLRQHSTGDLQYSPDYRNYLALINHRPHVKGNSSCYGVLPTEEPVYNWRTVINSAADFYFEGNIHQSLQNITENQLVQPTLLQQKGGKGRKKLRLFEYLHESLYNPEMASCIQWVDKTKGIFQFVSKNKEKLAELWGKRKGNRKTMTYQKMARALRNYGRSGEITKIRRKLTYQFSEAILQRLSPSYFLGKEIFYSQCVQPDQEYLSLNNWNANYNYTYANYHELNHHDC
# Method in brief: as §1
# [14] = target: ELF4 (Homo sapiens, UniProt Q99607 1-663); conditions: protein: recombinant; tags: N-terminal GST; dsDNA, one strand shown
# Method in brief: as §1
# [15] = target: T9, ETV2 (Homo sapiens, UniProt O00321 1-342); conditions: protein: recombinant; tags: N-terminal GST; dsDNA, one strand shown
# T9 sequence: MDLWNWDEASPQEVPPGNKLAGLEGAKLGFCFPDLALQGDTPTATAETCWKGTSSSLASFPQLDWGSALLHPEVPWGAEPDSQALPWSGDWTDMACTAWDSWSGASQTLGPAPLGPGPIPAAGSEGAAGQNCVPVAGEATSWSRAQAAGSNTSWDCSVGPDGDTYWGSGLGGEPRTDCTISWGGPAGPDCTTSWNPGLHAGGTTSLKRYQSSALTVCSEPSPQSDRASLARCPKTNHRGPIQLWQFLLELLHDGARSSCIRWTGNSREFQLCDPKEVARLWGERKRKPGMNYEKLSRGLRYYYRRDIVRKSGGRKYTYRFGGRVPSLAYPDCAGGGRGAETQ
# Method in brief: as §1
# [16] = target: CRX (Homo sapiens, UniProt O43186 1-299); conditions: protein: recombinant; tags: N-terminal GST; dsDNA, one strand shown
# Method in brief: as §1
# [17] = target: ETV1 (Homo sapiens, UniProt P50549 1-477); conditions: protein: recombinant; tags: N-terminal GST; dsDNA, one strand shown
# Method in brief: as §1
# CRX, sequence (O43186 whole entry): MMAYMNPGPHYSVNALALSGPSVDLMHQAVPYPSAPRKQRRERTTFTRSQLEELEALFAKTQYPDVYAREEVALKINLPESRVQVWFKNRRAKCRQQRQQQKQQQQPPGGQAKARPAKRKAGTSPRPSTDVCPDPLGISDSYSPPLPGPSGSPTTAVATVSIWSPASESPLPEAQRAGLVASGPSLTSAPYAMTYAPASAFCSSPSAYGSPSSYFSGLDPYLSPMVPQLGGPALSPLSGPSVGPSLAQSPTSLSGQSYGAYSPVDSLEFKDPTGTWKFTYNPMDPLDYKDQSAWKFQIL
# ELF1, sequence (P32519 whole entry): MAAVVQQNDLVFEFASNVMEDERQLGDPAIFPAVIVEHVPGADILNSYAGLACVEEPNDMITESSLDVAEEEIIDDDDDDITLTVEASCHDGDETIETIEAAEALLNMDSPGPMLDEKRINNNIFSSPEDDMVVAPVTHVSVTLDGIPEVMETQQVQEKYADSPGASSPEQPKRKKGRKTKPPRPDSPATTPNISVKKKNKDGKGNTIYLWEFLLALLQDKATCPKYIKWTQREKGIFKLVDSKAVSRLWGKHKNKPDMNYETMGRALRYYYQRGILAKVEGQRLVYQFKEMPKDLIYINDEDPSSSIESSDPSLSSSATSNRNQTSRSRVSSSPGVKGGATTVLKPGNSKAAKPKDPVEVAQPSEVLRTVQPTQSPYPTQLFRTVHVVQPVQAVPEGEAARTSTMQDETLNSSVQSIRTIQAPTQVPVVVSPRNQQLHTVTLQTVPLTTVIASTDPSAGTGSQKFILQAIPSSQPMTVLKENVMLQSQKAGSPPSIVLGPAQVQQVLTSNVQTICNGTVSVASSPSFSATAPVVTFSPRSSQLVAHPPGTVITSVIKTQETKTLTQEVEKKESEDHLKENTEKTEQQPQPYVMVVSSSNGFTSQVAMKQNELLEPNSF
# HSF1, sequence (Q00613 whole entry): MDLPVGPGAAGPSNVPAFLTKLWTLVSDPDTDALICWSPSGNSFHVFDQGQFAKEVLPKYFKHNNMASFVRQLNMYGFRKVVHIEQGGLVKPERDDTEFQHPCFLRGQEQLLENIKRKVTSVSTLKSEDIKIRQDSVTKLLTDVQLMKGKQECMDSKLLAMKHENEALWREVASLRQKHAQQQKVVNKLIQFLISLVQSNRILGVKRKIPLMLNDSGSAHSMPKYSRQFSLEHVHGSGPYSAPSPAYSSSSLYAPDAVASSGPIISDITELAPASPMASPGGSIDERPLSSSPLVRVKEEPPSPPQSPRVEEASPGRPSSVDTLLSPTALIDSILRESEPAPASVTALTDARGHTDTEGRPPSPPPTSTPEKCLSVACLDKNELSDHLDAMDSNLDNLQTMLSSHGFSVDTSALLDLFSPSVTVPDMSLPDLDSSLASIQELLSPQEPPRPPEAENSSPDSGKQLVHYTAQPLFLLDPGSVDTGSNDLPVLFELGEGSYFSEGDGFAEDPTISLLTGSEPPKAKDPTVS
# ELF4, sequence (Q99607 whole entry): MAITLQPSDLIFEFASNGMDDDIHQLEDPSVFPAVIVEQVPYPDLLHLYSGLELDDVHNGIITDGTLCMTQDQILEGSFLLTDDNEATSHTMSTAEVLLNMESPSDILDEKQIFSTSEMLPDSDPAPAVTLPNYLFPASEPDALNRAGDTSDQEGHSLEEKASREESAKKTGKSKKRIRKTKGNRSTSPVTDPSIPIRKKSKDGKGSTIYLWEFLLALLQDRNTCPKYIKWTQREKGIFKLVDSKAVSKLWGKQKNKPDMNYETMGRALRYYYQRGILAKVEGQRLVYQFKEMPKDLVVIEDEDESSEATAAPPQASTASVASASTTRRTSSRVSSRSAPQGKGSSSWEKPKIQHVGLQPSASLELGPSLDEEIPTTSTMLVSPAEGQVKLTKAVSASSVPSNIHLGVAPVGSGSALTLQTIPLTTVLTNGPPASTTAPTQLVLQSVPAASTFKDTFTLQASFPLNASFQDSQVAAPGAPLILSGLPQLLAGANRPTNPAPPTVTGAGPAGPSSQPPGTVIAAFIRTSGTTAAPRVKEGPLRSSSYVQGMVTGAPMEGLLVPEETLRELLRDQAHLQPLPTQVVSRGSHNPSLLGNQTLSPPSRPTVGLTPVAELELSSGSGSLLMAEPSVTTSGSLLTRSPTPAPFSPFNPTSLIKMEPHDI
# ETV1, sequence (P50549 whole entry): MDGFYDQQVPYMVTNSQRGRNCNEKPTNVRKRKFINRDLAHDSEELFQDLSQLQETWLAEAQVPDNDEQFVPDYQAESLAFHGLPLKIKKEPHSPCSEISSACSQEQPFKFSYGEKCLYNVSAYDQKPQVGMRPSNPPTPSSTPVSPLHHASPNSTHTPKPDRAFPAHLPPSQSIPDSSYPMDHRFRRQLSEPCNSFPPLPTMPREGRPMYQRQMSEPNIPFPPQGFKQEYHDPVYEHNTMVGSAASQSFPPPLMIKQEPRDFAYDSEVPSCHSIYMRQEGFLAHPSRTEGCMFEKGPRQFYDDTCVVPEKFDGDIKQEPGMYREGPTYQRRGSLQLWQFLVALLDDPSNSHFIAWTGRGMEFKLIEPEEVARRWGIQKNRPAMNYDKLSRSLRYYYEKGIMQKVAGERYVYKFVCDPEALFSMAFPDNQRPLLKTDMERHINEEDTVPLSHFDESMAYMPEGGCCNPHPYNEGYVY
# ETV5, sequence (P41161 whole entry): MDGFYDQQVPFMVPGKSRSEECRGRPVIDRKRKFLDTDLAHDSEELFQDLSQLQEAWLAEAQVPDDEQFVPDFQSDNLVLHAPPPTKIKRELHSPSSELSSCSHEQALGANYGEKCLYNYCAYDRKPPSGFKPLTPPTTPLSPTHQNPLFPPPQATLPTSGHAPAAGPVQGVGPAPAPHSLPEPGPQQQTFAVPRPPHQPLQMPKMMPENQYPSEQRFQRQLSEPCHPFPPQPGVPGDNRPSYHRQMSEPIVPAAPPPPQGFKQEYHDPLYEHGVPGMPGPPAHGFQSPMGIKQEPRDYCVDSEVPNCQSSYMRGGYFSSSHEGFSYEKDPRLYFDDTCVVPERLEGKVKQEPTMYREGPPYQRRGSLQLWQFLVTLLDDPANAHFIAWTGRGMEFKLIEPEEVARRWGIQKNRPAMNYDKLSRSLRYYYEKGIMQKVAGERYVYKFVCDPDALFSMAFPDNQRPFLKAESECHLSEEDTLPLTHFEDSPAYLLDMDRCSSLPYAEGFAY
# SPIB, sequence (Q01892 whole entry): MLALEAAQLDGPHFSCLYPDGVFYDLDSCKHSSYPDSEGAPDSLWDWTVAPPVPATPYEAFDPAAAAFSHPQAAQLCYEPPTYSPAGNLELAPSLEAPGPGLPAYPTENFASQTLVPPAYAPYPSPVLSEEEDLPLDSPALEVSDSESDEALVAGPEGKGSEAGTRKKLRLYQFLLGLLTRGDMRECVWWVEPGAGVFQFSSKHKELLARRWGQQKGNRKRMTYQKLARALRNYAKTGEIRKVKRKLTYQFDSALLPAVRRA
sequence,measurement,setting,value
CTAGGC,binding signal,[1],"1.17 fold enrichment (6-mer frequency, TF over GST control)"
same,binding signal,[2],"1.1 fold enrichment (6-mer frequency, TF over GST control)"
same,binding signal,[3],"1.23 fold enrichment (6-mer frequency, TF over GST control)"
same,binding signal,[4],"1.13 fold enrichment (6-mer frequency, TF over GST control)"
same,binding signal,[5],"1.14 fold enrichment (6-mer frequency, TF over GST control)"
same,binding signal,[6],"1.01 fold enrichment (6-mer frequency, TF over GST control)"
same,binding signal,[7],"1.07 fold enrichment (6-mer frequency, TF over GST control)"
same,binding signal,[8],"1.05 fold enrichment (6-mer frequency, TF over GST control)"
same,binding signal,[9],"1.1 fold enrichment (6-mer frequency, TF over GST control)"
same,binding signal,[10],"1.16 fold enrichment (6-mer frequency, TF over GST control)"
same,binding signal,[11],"1.06 fold enrichment (6-mer frequency, TF over GST control)"
same,binding signal,[12],"1.22 fold enrichment (6-mer frequency, TF over GST control)"
same,binding signal,[13],"1.15 fold enrichment (6-mer frequency, TF over GST control)"
same,binding signal,[14],"1.16 fold enrichment (6-mer frequency, TF over GST control)"
same,binding signal,[15],"1.21 fold enrichment (6-mer frequency, TF over GST control)"
same,binding signal,[16],"1.17 fold enrichment (6-mer frequency, TF over GST control)"
same,binding signal,[17],"1.04 fold enrichment (6-mer frequency, TF over GST control)"
